# Measured values reported in PubChem BioAssay AID1508600 (Functional Genomics Laboratory (NCATS/FGL), 2020).
# Among all 53,000 sequences or so, about 3,700 (7%) were called active. Many of the other results were omitted from the sample, so actives are more common in it than they were. Values without a mark were called inactive.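 Rule for the calls: active = gene knockdowns whose robust z-score for IL-1 alpha signal is at least 2 or at most -2, so actives lie on both sides; inactive = the rest.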
# Experiment: Components of the Cytosolic LPS Sensing Pathway: Gene Identification via Genome-wide siRNA Screen;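 note: robust z of the log signal after scaling to non-targeting control siRNA wells of the plate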
# Conditions: RAW264.7 macrophages, IL-1a HTRF, actives lie on both sides, screened at 100 nM (by protocol), cells primed 5 h with Pam3CSK4 first
# In short: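 Supernatant IL-1a by HTRF from RAW264.7 cells primed with Pam3CSK4 (5 hours) and transfected with LipidA (24 hour) after 48h siRNA knockdown at 100 nM; cell viability checked with CellTiter-Glo.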
row,Sequence,z-score
1,GGAGUGGCUAUGUUUUCGATT against Hrg,0.658
2,GGUUUAUGCAAUGAAGCUUTT against Rock2,-0.0928
3,GGCUUGUCGUCCUGGUGUATT against Rprd2,0.219
4,GGCUUCCUUCAGUGAGAAUTT against 1810065E05Rik,-2.02 (active)
5,GCCCAUUGAGUUUGAUUCATT against Itgav,1.57
6,GGCCUCAAGUUGCUAUGCCTT against Mlxipl,-0.2
7,CGUCCAUAGAACAAUUGCATT against Rnase12,2.82 (active)
8,GGAGGUAGGAAUAUGACUUTT against Klrb1c,0.0825
9,UACUUGUAGCCAUGGCUCUTT against Olfr685,0.334
10,CCGAUGACAAUCGGCCCUUTT against Gja8,0.74
11,GGAGUAGAAGAAGAGGAGUTT against Mrpl50,0.946
12,GGAAAGUUAAUGCACAUUUTT against Hmg20a,-1.68
13,GGAAAGAAGCAGCGGACUUTT against Nme7,2.29 (active)
14,GCCCGCUCUCGGAUUUUGATT against Htr1b,1.5
15,GGUUGGUGAACUUGGAGGUTT against Hspa1a,1.41
16,GGCUAUCUGAUUUUUGUUGTT against Nlrp3,-0.0259
17,GGCUAAGGGUAACGUGCUGTT against Bri3,-0.263
18,GGAUCAUCCAAGUGUUCCGTT against Olfr555,1.51
19,GGAAGAAAGAAUUGAACUUTT against Add3,1.02
20,CCCGUCCCAUCCAUUAUUUTT against Zfp787,-1.19
21,GGGAGAAGCAAUUUUUAACTT against Gpr34,0.132
22,CCCAAUACAUGAGCUUCUGTT against Ch25h,-0.209
23,GGCAAAAUCCCAUACGAAATT against Itk,0.0298
24,GUCUUUCCCUAAAAACAGCTT against Vmn1r47,-1.28
25,GGCAAAGCAACAAUAUCUATT against Cct7,-0.809
26,GGUCUAGCUCAAAAUCCCATT against Srek1,-1.3
27,GGGAUGCUAACAGGUGUCATT against Tkfc,-0.12
28,CGAAGUUCCUGGAAAAUAUTT against Tbc1d7,-0.924
29,GGAAGAUACUAAUAGAGUATT against Enpep,-0.00304
